Values without a mark were called inactive. How the calls were made is not given here.
Molecular target: Pantothenate synthetase (Mycobacterium tuberculosis (strain ATCC 25618 / H37Rv)) (UniProt P9WIL5)
Assay: Coupled enzyme confirmation of inhibitors against recombinant Mtb PanC (AID 375);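 further: 0% = full reaction with vehicle and 100% = no enzyme background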
Settings: coupled enzyme assay; at 10 µM, hits give high values

Chain of Pantothenate synthetase (Mycobacterium tuberculosis (strain ATCC 25618 / H37Rv)) (P9WIL5 whole entry, looked up): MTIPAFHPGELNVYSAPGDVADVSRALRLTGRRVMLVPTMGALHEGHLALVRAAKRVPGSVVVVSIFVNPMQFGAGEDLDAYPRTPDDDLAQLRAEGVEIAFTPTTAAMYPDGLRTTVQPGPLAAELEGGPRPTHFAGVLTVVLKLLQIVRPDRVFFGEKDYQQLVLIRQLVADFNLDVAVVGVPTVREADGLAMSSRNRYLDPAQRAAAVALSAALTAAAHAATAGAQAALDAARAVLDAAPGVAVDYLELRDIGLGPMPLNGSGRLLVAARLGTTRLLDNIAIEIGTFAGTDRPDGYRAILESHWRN

Structure (SMILES)	inhibition [%]
CCCC(=O)Nc1ccc(NC(=O)c2cccs2)cn1	5
CCOC(=O)c1c(NC(=O)OC)sc(C(=O)N(C)C)c1C	1
COc1ccc(C(=O)NCCC(C)C)cc1S(=O)(=O)N1CCOCC1	9
COc1ccc(C2NC(c3ccc(OC)c(OC)c3OC)C(C)C(=O)C2C)c(OC)c1OC (stereo not given)	0
CCOC(=O)c1c(-c2ccc(C)o2)csc1NC(=O)CN1CCN(CC)CC1	0
C=CCn1c(SCc2ccc(C#N)cc2)nnc1-c1cccc(Cl)c1	1
Cc1nnc(SCc2ccccc2)n1N	0
CCOc1ccc2[nH]c(=O)c(C(c3nnnn3CC3CCCO3)N3CCc4ccccc4C3)cc2c1 (stereo not given)	0
COc1ccc(OC)c(NC(=O)C2C3CC4OC(=O)C2C4C3)c1 (stereo not given)	0
CCn1c(SCC(N)=O)nc2c1c(=O)n(C)c(=O)n2C	0
CCN(CC)CCOC(=O)c1cccc(OC)c1	0
CCOc1ccc(NC(=O)CSc2nnnn2CC(=O)O)cc1	0
COc1ccc(-c2noc(-c3cc(Cl)ccc3Cl)n2)cc1OC	2
O=C(NCCCN1CCOCC1)c1ccc(CS(=O)(=O)c2c(Cl)cccc2Cl)o1	0
COC(=O)Nc1ccccc1C(=O)N1CCCCC1	0
Cc1ccc(C(=O)OCC(=O)Nc2ccc3c(c2)OCO3)o1	4
CC(=O)c1ccccc1NS(=O)(=O)c1c(C)nn(-c2ccccc2)c1C	0
CCCC(=O)Nc1nnc(CC(=O)OCC)s1	3
C=CCSc1nc2sc(C)c(C)c2c(=O)[nH]1	10
CCCSc1nc2c(cnn2-c2ccc(Cl)cc2)c(=O)[nH]1	0

Structure (SMILES)	inhibition [%]
O=C(O)c1cccc(CN2C(=O)SC(Nc3ccccc3)C2=O)c1 (stereo not given)	4
COc1ccc(-c2noc(CCN3C(=O)c4ccccc4C3=O)n2)cc1OC	7
CCCCCc1nnc(NC(=O)Cc2cccs2)s1	0
CCOC(=O)C1CCCN(c2c(NCc3ccco3)c(=O)c2=O)C1 (stereo not given)	0
CSc1c(CC(=O)NCCO)n(C)c2ccccc12	0
Cc1nnc(SCC(=O)N2CCN(S(=O)(=O)c3ccccc3)CC2)[nH]c1=O	0
CC(NC(=O)OCc1ccccc1)C(=O)N1CC(O)CC1C(=O)O (stereo not given)	0
Cc1ccc(-c2cc(C(=O)Nc3cc(C)on3)c3ccccc3n2)c(C)c1	0
CCC(Sc1nc2n[nH]c(C)c2c(=N)n1-c1cc(Cl)ccc1C)C(=O)N1CCOCC1 (stereo not given)	0
CN1CCC(=C2c3ccccc3C=Cc3ccccc32)CC1	0
COCCn1c(SCC(=O)N2CCc3ccccc32)nc2c(c1=O)SC(C)C2 (stereo not given)	1
NC(=O)CSCc1ccc(Br)cc1	0
COC(=O)c1cc(NC(=O)C2COc3ccccc3O2)cc(C(=O)OC)c1 (stereo not given)	0
Cc1nc2ccccc2c2oc(C(=O)NCCCN3CCCC3=O)cc12	7
CCOCC(=O)Nc1c(C(=O)Nc2ccc(OC)cc2OC)oc2ccccc12	0
CCCS(=O)(=O)N1CCC(C(=O)N2CCCC2)CC1	7
CCCCS(=O)(=O)NC1=NCN(CCOC(=O)c2ccccc2)CN1	0
O=C(Cn1c(=O)[nH]c2ccsc2c1=O)NC1CCCCCC1	7
Cn1c(C(=O)N2CCN(C(=O)c3ccco3)CC2)cc2c(=O)n3ccccc3nc21	9
COc1ccc(OCC(=O)Nc2cccc3ncccc23)cc1	2

— PubChem BioAssay
